Out of some 5,500 compounds screened, about 2,000 (36%) were called active. Not shown: some 18% with an inconclusive outcome. Rule as the data show it: active = normalized growth mostly below about 0.91 (no sharp cut-off); inconclusive = no clear call, values can overlap the other calls; inactive = mostly above about 0.92. The list shows a part of the results.
Experiment: chemical genetic growth profiling, strain panel (AID 1159580);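 also: tested at 20 µM; growth read once vehicle control cultures reached saturation at 30 °C; 1 = growth at the plate median or of vehicle wells; lower values mean less growth of the strain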
Details: growth OD

Measured: normalized growth

CN(C)c1ccc(C(=O)NN)cc1
inactive: S. cerevisiae deletion strains, locus YAL013W, strain DEP1, hits give low values 1.02 | S. cerevisiae deletion strains, locus YBR229C, strain ROT2, hits give low values 1.02 | S. cerevisiae deletion strains, locus YDL101C, strain DUN1, hits give low values 1.02 | S. cerevisiae deletion strains, locus YDL134C, strain PPH21, hits give low values 1.01 | S. cerevisiae deletion strains, locus YDR150W, strain NUM1, hits give low values 0.924 | S. cerevisiae deletion strains, locus YEL061C, strain CIN8, hits give low values 0.99 | S. cerevisiae deletion strains, locus YGR078C, strain PAC10, hits give low values 1.01 | S. cerevisiae deletion strains, locus YHR030C, strain SLT2, hits give low values 1.08 | S. cerevisiae deletion strains, locus YHR087W, strain rtc3, hits give low values 1.03 | S. cerevisiae deletion strains, locus YJL187C, strain SWE1, hits give low values 1.01 | S. cerevisiae deletion strains, locus YJR043C, strain POL32, hits give low values 1.02 | S. cerevisiae deletion strains, locus YJR075W, strain HOC1, hits give low values 1 | S. cerevisiae deletion strains, locus YKL190W, strain CNB1, hits give low values 1.01 | S. cerevisiae deletion strains, locus YLR039C, strain RIC1, hits give low values 1.14 | S. cerevisiae deletion strains, locus YLR058C, strain SHM2 (second series), hits give low values 1.02 | S. cerevisiae deletion strains, locus YLR085C, strain ARP6, hits give low values 0.96 | S. cerevisiae deletion strains, locus YLR262C, strain YPT6, hits give low values 1.15 | S. cerevisiae deletion strains, locus YML094W, strain GIM5, hits give low values 1.01 | S. cerevisiae deletion strains, locus YMR219W, strain ESC1, hits give low values 1.01 | S. cerevisiae deletion strains, locus YMR263W, strain SAP30, hits give low values 0.992 | S. cerevisiae deletion strains, locus YNL153C, strain GIM3, hits give low values 1.02 | S. cerevisiae deletion strains, locus YNL298W, strain CLA4 (second series), hits give low values 1 | S. cerevisiae deletion strains, locus YNL322C, strain KRE1, hits give low values 1 | S. cerevisiae deletion strains, locus YNR030W, strain Alg12, hits give low values 1.01 | S. cerevisiae deletion strains, locus YPL055C, strain LGE1, hits give low values 0.954 | S. cerevisiae deletion strains, locus YPL241C, strain CIN2, hits give low values 0.997 | S. cerevisiae deletion strains, locus YPR135W, strain CTF4, hits give low values 1 | S. cerevisiae strains, strain wild type, hits give low values 1.02

Source: PubChem BioAssay AID1159580 (chemical genetic matrix, 2015)
